In the library only some 3.9% were active in any assay of this set; here they are far more common.
D1 agonist: activates the human D1 dopamine receptor. HEK293 T-REx D1 cells, calcium flux, agonist mode. activation, % at 2 µM. 1% of 360,000 active. AID 504660; in the data active means activation above about 30%; further: 0% is about no effect
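Agonism was scored from calcium flux recorded over 180 s (1 read/s) after pintool compound addition, following a 10-cycle baseline. Cells were inducible force-coupled HEK293 TREx D1, plated overnight at 30 C and loaded with no-wash calcium dye.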
D1 antag: human D1 dopamine receptor antagonism | P21728 | HEK293 TREx D1 cells, calcium flux, dopamine EC80; hits give low values | activity change, negative = inhibition, % at 10 µM | 3.2% of 360,000 active | AID 504652; in the data active means activity change below about -30%; further: on the % scale 0 is the no-effect control and ±100 the full control effect
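Allosteric or orthosteric antagonism assessed as attenuation of the calcium response to EC80 dopamine, added 180 s after compound, in induced HEK293 Trex D1 cells loaded with no-wash calcium dye.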
D1 potentiator: enhances dopamine response at the human D1 receptor. P21728. HEK293 TREx D1 cells, calcium flux, dopamine EC20 potentiation. potentiation, % at 10 µM. 0.036% of 360,000 active. AID 504651; in the data active means potentiation above about 30%; further: 0% is about no effect
USP2a inh: USP2a (human) protease inhibition; USP2 core, Ub-CHOP2 coupled fluorogenic reporter, 485/531; 0.01% of 330,000 active; Potency, µM (top dose mostly 38.3 µM), inactives show at the top dose activity change, negative = inhibition, hits mostly inhibitors; O75604;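 further: potency means the concentration at half of the fitted maximal effect; plate controls were DMSO wells for no effect and full inhibition by NEM control for full effect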
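Cell-free coupled assay: 10nM USP2 core preincubated 30min RT with compound in Tris-HCl pH 8.0/CaCl2/CHAPS buffer, then 25nM Ub-CHOP2 and 25nM reporter substrate; fluorescence (Ex 485/Em 531) read after 60min RT, normalized to NEM inhibition, concentration-response curves fitted.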
Eya2 inh: blocks the phosphatase activity of human Eya2 | recombinant Eya2, OMFP fluorescence dephosphorylation (OMFP is methylfluorescein phosphate) | 0.006% of 330,000 active | O00167 | Potency, µM (highest dose often 76.9 µM), for inactives: at the top dose activity, negative = inhibition, most hits filed as inhibitors; further: potency means the concentration at half of the fitted maximal effect; on the % scale 0 is the no-effect control and ±100 the full control effect
Target sequence (O00167 whole entry, looked up): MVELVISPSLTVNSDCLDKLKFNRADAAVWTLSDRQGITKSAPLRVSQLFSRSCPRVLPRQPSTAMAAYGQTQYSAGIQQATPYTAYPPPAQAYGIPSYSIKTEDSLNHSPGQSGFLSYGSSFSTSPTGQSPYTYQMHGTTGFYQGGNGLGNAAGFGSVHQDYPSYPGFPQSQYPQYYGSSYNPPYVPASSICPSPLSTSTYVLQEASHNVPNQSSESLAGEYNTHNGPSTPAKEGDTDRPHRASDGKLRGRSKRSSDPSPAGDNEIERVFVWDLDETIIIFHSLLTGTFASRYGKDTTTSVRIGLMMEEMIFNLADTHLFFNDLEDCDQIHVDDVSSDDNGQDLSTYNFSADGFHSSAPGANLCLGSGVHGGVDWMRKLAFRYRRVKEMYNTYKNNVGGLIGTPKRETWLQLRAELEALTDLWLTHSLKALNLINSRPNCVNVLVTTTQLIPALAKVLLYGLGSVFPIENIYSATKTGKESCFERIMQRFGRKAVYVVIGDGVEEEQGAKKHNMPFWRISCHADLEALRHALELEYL
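Eya2 protein (added as 0.2 uM solution) was preincubated with compound for 10 min at ambient temperature in 50 mM HEPES pH 7.5, 50 mM NaCl, 5 uM MgCl2, 0.05% BSA, 1 mM DTT. OMFP (added at 50 uM) then reacted 10 min; fluorescence read at 485/525 nm.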
GALK inh: galactokinase (human) inhibition; P51570; Purified GALK, Kinase-Glo residual ATP luminescence; Potency, µM (titrated, usually from 57.5 µM), for inactives: top-dose activity change, negative = inhibition, actives largely listed as inhibitors; 0.007% of 270,000 active; AID 1868; further: potency means the concentration at half of the fitted maximal effect; on the % scale 0 is the no-effect control and ±100 the full control effect
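Galactose (100 uM) and ATP (35 uM) were turned over by 5 nM GALK for 1 h at RT. Kinase-Glo Plus then converted the remaining ATP into a luminescent signal.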
Active calls of the source: *; ! = not confirmed by another sample. Unless noted, the call rests on the fitted dose curve; in most records, active means well fitted inhibition curve with a large enough effect; inconclusive means small, poorly fitted or top-dose-only effect, or effect the other way; inactive means flat fitted curve, though single readings scatter.

CCN(Cc1ccccc1)S(=O)(=O)c1ccc(C(=O)N(CCCN(C)C)c2nc3ccc(F)cc3s2)cc1 was read as D1 agonist 5, D1 antag -6, D1 potentiator -7, USP2a inh -2%, Eya2 inh -7% and GALK inh 5%.
Cc1oc2ncn(CC(C)C)c(=O)c2c1C(=O)NCCc1ccccc1 was read as D1 agonist -1, D1 antag -22 and D1 potentiator -8.
Screening COc1ccc(C(=O)Nc2ccccc2[N+](=O)[O-])cc1S(=O)(=O)N1CCOCC1 returned D1 agonist 0, D1 antag -3, D1 potentiator 9, USP2a inh -2%, Eya2 inh -7% and GALK inh -4%.
`CCN(CC)C(=O)C1CCCN(C/C=C/c2ccccc2[N+](=O)[O-])C1` (configuration not stated) gave D1 agonist 5, D1 antag -62*, D1 potentiator -3, USP2a inh -1%, Eya2 inh -2% and GALK inh 0%.
`O=C(Nc1cccc(F)c1)Nc1ccc2c(c1)CCC2` gave D1 agonist 20, D1 antag -84*, D1 potentiator -10, USP2a inh 1%, Eya2 inh -2% and GALK inh -4%.
Screening COc1ccc(CNC(=O)Cc2c(C)c3c(cc(C)c4c(C)coc43)oc2=O)cc1OC returned D1 agonist 0, D1 antag -3 and D1 potentiator -3.
Screening C/C(=N\NC(=O)c1nnn(-c2nonc2N)c1-c1ccc2c(c1)OCO2)c1cccs1 returned D1 agonist 183*, D1 antag 62, D1 potentiator 6, USP2a inh 2%, Eya2 inh 7% and GALK inh 5%.
Screening COc1ccc(C(=O)N2CCC(N3CCN(c4ccccc4)CC3)CC2)cc1OC returned D1 agonist 0, D1 antag -27, D1 potentiator -3, USP2a inh 2%, Eya2 inh -1% and GALK inh -1%.
Screening Nc1nc(CCl)nc(Nc2ccccc2)n1 returned D1 agonist 1, D1 antag 3, D1 potentiator 5, USP2a inh 2%, Eya2 inh -4% and GALK inh -2%.
For COc1ccc(-c2cn[nH]c2C)cc1 the results were D1 agonist -1, D1 antag -37*, D1 potentiator 0, USP2a inh -2%, Eya2 inh 8% and GALK inh 4%.
Cc1c(C(=O)Nc2ccc(-n3c(C)nc4ccccc4c3=O)cc2)cccc1[N+](=O)[O-] was read as D1 agonist -1 and D1 potentiator -2.
For CC(NC(=O)Nc1ccccc1)C(c1cccs1)N1CCN(C)CC1 (configuration not stated) the results were D1 agonist 2, D1 antag -8, D1 potentiator -2, USP2a inh 2%, Eya2 inh 11% and GALK inh 0%.
Screening Brc1ccccc1-n1ncc2c1ncn1nc(Cc3ccccc3)nc21 returned D1 agonist 0, D1 antag -63* and D1 potentiator 0.
`COc1ccc(NC(=O)C(OC(=O)CNC(=O)c2ccccc2)c2ccccc2)cc1Cl` (configuration not stated) gave D1 agonist 3, D1 antag 12 and D1 potentiator 3.
CC(/C=C/c1ccccc1)=N\NC(=O)c1cc(C)nc2ccccc12 was read as D1 agonist 2, D1 antag -36*, D1 potentiator -8, USP2a inh 0%, Eya2 inh -3% and GALK inh -2%.
COc1cccc(/C=C(\C#N)c2nc3ccccc3c(=O)[nH]2)c1OC was read as D1 agonist 5, D1 antag 11 and D1 potentiator 0.
Screening CSc1ncc2c(n1)-c1ccccc1N(Cc1ccc(F)cc1)S2(=O)=O returned D1 agonist 3, D1 antag 4 and D1 potentiator -3.
Screening Cc1ccc2[nH]c3c(NCc4ccccc4)ncnc3c2c1 returned D1 agonist 40*, D1 antag -51*, D1 potentiator -8, USP2a inh -1%, Eya2 inh -23% and GALK inh 2%.
COc1ccc(NC(=O)CSc2nnc(Cc3cccn3C)n2-c2ccc(C)cc2)cc1OC was read as D1 agonist 0, D1 antag -39*, D1 potentiator -3, USP2a inh 3%, Eya2 inh 5% and GALK inh -1%.
Screening O=C1CC(c2nc3ccccc3[nH]2)CN1c1cccc(Cl)c1 (configuration not stated) returned D1 agonist 3, D1 antag 2 and D1 potentiator -2.
`CC(C)c1ccc(/C=C2\SC(=S)N(CC(=O)NCCCN3CCOCC3)C2=O)cc1` gave D1 agonist 10, D1 antag -35*, D1 potentiator -4, USP2a inh -3%, Eya2 inh -24% and GALK inh 4%.
Screening COC(=O)c1ccc(Cn2nnc3sc4c(c3c2=O)CCCC4)cc1 returned D1 agonist -1, D1 antag 1 and D1 potentiator -2.
Screening O=C(CN1CCN(S(=O)(=O)N2CCCCC2)CC1)Nc1ccc(Cl)c(Cl)c1 returned D1 agonist 43*, D1 antag -79*, D1 potentiator -13, USP2a inh 3%, Eya2 inh -9% and GALK inh -2%.
COc1cccc(N2CC(NC(=O)Cc3cccs3)CC2=O)c1 (configuration not stated) was read as D1 agonist -3 and D1 potentiator -1.
COc1ccc(CCCc2nnc(SCC(=O)Nc3cccc(C)c3)o2)cc1 was read as D1 agonist 46*!, D1 antag -43*!, D1 potentiator -3, USP2a inh -11%, Eya2 inh -7% and GALK inh 0%.
`Cc1cc(NC(=O)c2ccc3c(c2)OCO3)ccc1NC(=O)c1ccccc1` gave D1 agonist 4, D1 antag -15, D1 potentiator -6, USP2a inh 1%, Eya2 inh -1% and GALK inh -3%.
O=C(NCCSC1CCCCC1)c1ccccc1 was read as D1 agonist 0, D1 antag -77*, D1 potentiator -16, USP2a inh 1%, Eya2 inh -10% and GALK inh 0%.
CC(C)c1ccc(NC(=O)COc2ccccn2)cc1 was read as D1 agonist 2, D1 antag -91*, D1 potentiator -9, USP2a inh 6%, Eya2 inh -5% and GALK inh 4%.
COc1ccc(-c2nn(C)c3sc(C(=O)N4CCN(c5cccc(C)c5C)CC4)cc23)cc1OC was read as D1 agonist 0, D1 antag -9 and D1 potentiator 3.
For CCOc1ccc(-c2cn3c(n2)sc2cc(C(=O)N4CCCC(C)C4)ccc23)cc1 (configuration not stated) the results were D1 agonist 0, D1 antag -28 and D1 potentiator -8.
